Data: the supplement of paper PMC5662767
Where a name gives a salt, the structure may show the parent alone.

Test system: Drosophila S2 cl14 SmoIP sensor cells
Test: normalized SmoIP GFP fluorescence (untreated unstimulated = 0%, untreated Hh-stimulated = 100%); higher = more Smo activation sensor fluorescence
Settings: compound concentration: 2 uM, 24 h
[1] = stimulation: Hh conditioned medium (+Hh)
[2] = stimulation: mock conditioned medium (-Hh)
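Also: flow cytometry read-out as median GFP intensity of gated cells, compounds added 30 min before Hh-conditioned or mock medium, mock-treated cells serving as unstimulated baseline.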

Row | SMILES | normalized SmoIP GFP fluorescence [1] [%] | normalized SmoIP GFP fluorescence [2] [%]
1 | CNC(CC(=O)O)C(=O)O (stereo not drawn) [nmda-n-methyl-d-aspartic-acid] | 101 | -3.16
2 | O=C(O)c1ccc(Nc2ncc3c(n2)-c2ccc(Cl)cc2C(c2c(F)cccc2F)=NC3)cc1 | 271 | 46.7
3 | CCO[C@@H]1OC(=O)C[C@@H]1NC(=O)[C@@H]1CCCN1C(=O)[C@@H](NC(=O)c1ccc(N)c(Cl)c1)C(C)(C)C | 135 | -7.78
4 | CCc1ccc(/C=C2/SC(=S)NC2=O)cc1 | 105 | -1.63
5 | O=C1NC(=O)/C(=C/c2ccc3nccc(-c4ccncc4)c3c2)S1 | 175 | 2.43
6 | COC(=O)C1=C(C)NC(C)=C(C(=O)OC2CCCN(Cc3ccccc3)C2)C1c1cccc([N+](=O)[O-])c1 (configuration not stated) [benidipine-hydrochloride] | 89.9 | -3.9
7 | CCN(CC)CCOC(=O)c1ccc(N)cc1 [procaine-novocaine-hcl] | 107 | -3.5
8 | CC[C@@H](C)Nc1cc(C(=O)N[C@H]2C[C@H]3CC[C@@H](C2)N3c2ccc(C(=O)C3CC3)cn2)c(C)cc1C(N)=O | 150 | 18
9 | COc1cc2ncnc(Sc3nnc(C)s3)c2cc1OC [sklb1002] | 107 | -0.491
10 | C[C@@H](Oc1cc(-n2cnc3ccc(CN4CCN(C)CC4)cc32)sc1C(N)=O)c1ccccc1C(F)(F)F | 113 | 17.7
11 | CCc1c(C(=O)NCCc2ccc(N3CCCCC3)cc2)[nH]c2ccc(Cl)cc12 | 167 | -0.804
12 | COc1cc(Br)c(Nc2nc(-c3c(C)nc4ncccn34)cs2)c(Br)c1 | 110 | 5.12
13 | O=c1cc(-c2ccccc2)oc2cc(O)c(O)c(O)c12 [Baicalein] | 108 | 1.24
14 | Oc1cc(O)cc(/C=C/c2ccc(O)c(O)c2)c1 [piceatannol] | 114 | -2.08
15 | COc1ccc(Cn2ccc3ccc(C(=O)NO)cc32)cc1 | 111 | -8.59
16 | CCC(=O)N1CCN(c2ccc(-n3c(=O)ccc4cnc5ccc(-c6cnc7ccccc7c6)cc5c43)cc2C(F)(F)F)CC1 [torin-1] | 46.9 | -12.5
